# Measured values from PubChem BioAssay (NCI).
# About 79,000 compounds went through this panel and 15% of them were active in at least one assay; those are over-represented in the sample as a whole. The source made the active and inactive calls. No stated cut-off is given here; in the data, active means growth inhibition above about 70%; inactive means the rest.
# Assay: NCI Yeast Anticancer Drug Screen. Data for the sgs1 mgt1 strain (AID 161);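 further: 0% = growth of cultures given vehicle only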
# Conditions: S. cerevisiae sgs1 mgt1 strain, at 50.0 µM, active compounds read high
# How it was run: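 Mutant yeast exposed to compound; growth scored against vehicle-only wells.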
row,Structure (SMILES),growth inhibition
1,CN(C)CCNS(=O)(=O)N(C)C,-24.4% (inactive)
2,CC12CCC(C/C1=N\O)C2(C)CBr (stereo not given),-4.35% (inactive)
3,CCC(C)C(NN)C(=O)O (stereo not given),-22.4% (inactive)
4,O=C(O)Cc1c(-c2ccccc2)nc(=S)[nH]c1-c1[nH]c(=S)nc(-c2ccccc2)c1CC(=O)O,-17% (inactive)
5,O=c1c([OH2+])c(-c2ccc(O)cc2[O-])oc2cc(O)cc([O-])c12.O=c1c([OH2+])c(-c2ccc(O)cc2[O-])oc2cc(O)cc([O-])c12.[Ti+4],7.95% (inactive)
6,Cc1ccc([N+](=O)[O-])cc1NC(=O)COc1ccc(Cl)cc1Cl,13.5% (inactive)
7,COc1ccc(/C=N/Nc2nc(C)c(C)s2)cc1,53.4% (inactive)
8,CC1=CC(=O)C(CCC#N)C(C)(C)C1 (stereo not given),-1.75% (inactive)
9,NNC(=O)CC(N)C(=O)O (stereo not given),-4.2% (inactive)
10,CCCCN(CCCC)C(=O)OCC,6.35% (inactive)
11,COc1cc(C=O)ccc1OC(=O)Nc1cccc(Cl)c1C,15.8% (inactive)
12,O=C(c1cccc([N+](=O)[O-])c1)c1cccs1,-9.05% (inactive)
13,Cc1ccc(S(=O)(=O)Oc2ccccc2C(=O)O)cc1,-12.3% (inactive)
14,CC(C)C1CC(C)(C)C2CC3OC(C(C)C)CC(C)(C)C3CC2O1 (stereo not given),2.75% (inactive)
15,O=C(/C=C/c1ccc(O)cc1)c1ccc(Cl)cc1,-18.6% (inactive)
16,CCOC(=O)NC(=S)Nc1ccn(C)c1,4.6% (inactive)
17,COC(=O)c1c2c(cc3c1CCC3)CCC2,-31.8% (inactive)
18,Cc1ccnc(NCc2ccccn2)c1,17.4% (inactive)
19,Cc1cc(O)cc2oc(=O)ccc12,-9.9% (inactive)
20,CCOC(=O)c1c2ccc(/C=C/c3ccccn3)ccc-2c(C(=O)OCC)c1N,-1% (inactive)

row,Structure (SMILES),growth inhibition
1,CC[C@H]1CN(C)[C@H]2Cc3c([nH]c4ccccc34)C(=O)C[C@H]1C2C(=O)OC (stereo not given in full),6.95% (inactive)
2,CC1=Nc2ccccc2NC2(C1)C(C1COC(C)(C)O1)OC1OC(C)(C)OC12 (stereo not given),20.3% (inactive)
3,CCOC(=O)c1nc2ccc(C(F)(F)F)cc2nc1Nc1cc(OC)c(OC)c(OC)c1,-30.8% (inactive)
4,Cc1cc(OCCOC(=O)Nc2ccccc2C(F)(F)F)cc(C)c1Cl,-3.35% (inactive)
5,COC(=O)NC1(NC(=O)OC)NC(=O)c2cc(OC)c(OC)cc2N1,27.4% (inactive)
6,CC1=Nc2ccccc2S/C1=C(/C)NN,0.2% (inactive)
7,O=C(O)/C=C\C(=O)Nc1ccc(S(=O)(=O)Nc2nccs2)cc1,-15.2% (inactive)
8,COC(=O)c1ccc(C(=O)c2ccccc2)cc1,27.9% (inactive)
9,CS(=O)(=O)Nc1cccc(C(=O)NN)c1,-3.4% (inactive)
10,CCOP(=O)(OCC)C(C)(CC)NC1=NC(C(F)(F)F)(C(F)(F)F)NC(=O)N1 (stereo not given),-3.3% (inactive)
11,NC1=NN(c2c(Cl)cc(Cl)cc2Cl)C(=O)C1,17.6% (inactive)
12,CCCCNC(=S)N(CCCC)CCCC,10.3% (inactive)
13,COc1ccc(CCCN2c3ccccc3Sc3ccccc32)cc1,-21.2% (inactive)
14,C=CC(C)(C)C1=CC(=O)C(OC)=CC1=O,-3.7% (inactive)
15,O=c1[nH]nc(-c2ccccc2)c2c1[nH]c1ccccc12,-0.85% (inactive)
16,CC1=CNNc2ccccc21,-4.6% (inactive)
17,S=C1Cc2c(-c3ccc(Br)cc3)cc(-c3ccccc3)nc2-c2ccccc2N1,23.4% (inactive)
18,O=c1[nH]c(=O)c2nccnc2[nH]1,-10.7% (inactive)
19,CC1CN(C(=O)OCC23COC4(C)CCC(C)(OC2)N34)CC(C)O1 (stereo not given),6.9% (inactive)
20,O=C(Nc1nncs1)c1ccncc1,-13.2% (inactive)

# Assay: NCI Yeast Anticancer Drug Screen. Data for the cln2 rad14 strain (AID 165);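 further: 0% = growth equal to vehicle treated cultures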
# Conditions: S. cerevisiae cln2 rad14 strain, at 50.0 µM, active compounds read high
# How it was run: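 Each compound was tested on cln2 rad14 yeast. Inhibition of growth was calculated against vehicle-exposed controls.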
row,Structure (SMILES),growth inhibition
1,CN(C)CCNS(=O)(=O)N(C)C,7.45% (inactive)
2,CC12CCC(C/C1=N\O)C2(C)CBr (stereo not given),-1.1% (inactive)
3,CCC(C)C(NN)C(=O)O (stereo not given),-24.6% (inactive)
4,O=C(O)Cc1c(-c2ccccc2)nc(=S)[nH]c1-c1[nH]c(=S)nc(-c2ccccc2)c1CC(=O)O,-12.3% (inactive)
5,O=c1c([OH2+])c(-c2ccc(O)cc2[O-])oc2cc(O)cc([O-])c12.O=c1c([OH2+])c(-c2ccc(O)cc2[O-])oc2cc(O)cc([O-])c12.[Ti+4],8.2% (inactive)
6,Cc1ccc([N+](=O)[O-])cc1NC(=O)COc1ccc(Cl)cc1Cl,10.2% (inactive)
7,COc1ccc(/C=N/Nc2nc(C)c(C)s2)cc1,11.4% (inactive)
8,CC1=CC(=O)C(CCC#N)C(C)(C)C1 (stereo not given),-36.9% (inactive)
9,NNC(=O)CC(N)C(=O)O (stereo not given),-20.7% (inactive)
10,CCCCN(CCCC)C(=O)OCC,12.4% (inactive)
11,COc1cc(C=O)ccc1OC(=O)Nc1cccc(Cl)c1C,1.9% (inactive)
12,O=C(c1cccc([N+](=O)[O-])c1)c1cccs1,4.3% (inactive)
13,Cc1ccc(S(=O)(=O)Oc2ccccc2C(=O)O)cc1,-55.3% (inactive)
14,CC(C)C1CC(C)(C)C2CC3OC(C(C)C)CC(C)(C)C3CC2O1 (stereo not given),-2.65% (inactive)
15,O=C(/C=C/c1ccc(O)cc1)c1ccc(Cl)cc1,-36.9% (inactive)
16,CCOC(=O)NC(=S)Nc1ccn(C)c1,39.9% (inactive)
17,COC(=O)c1c2c(cc3c1CCC3)CCC2,14.8% (inactive)
18,Cc1ccnc(NCc2ccccn2)c1,-0.15% (inactive)
19,Cc1cc(O)cc2oc(=O)ccc12,-11.7% (inactive)
20,CCOC(=O)c1c2ccc(/C=C/c3ccccn3)ccc-2c(C(=O)OCC)c1N,13% (inactive)

row,Structure (SMILES),growth inhibition
1,CC[C@H]1CN(C)[C@H]2Cc3c([nH]c4ccccc34)C(=O)C[C@H]1C2C(=O)OC (stereo not given in full),12.6% (inactive)
2,CC1=Nc2ccccc2NC2(C1)C(C1COC(C)(C)O1)OC1OC(C)(C)OC12 (stereo not given),21.5% (inactive)
3,CCOC(=O)c1nc2ccc(C(F)(F)F)cc2nc1Nc1cc(OC)c(OC)c(OC)c1,2.85% (inactive)
4,Cc1cc(OCCOC(=O)Nc2ccccc2C(F)(F)F)cc(C)c1Cl,-44.4% (inactive)
5,COC(=O)NC1(NC(=O)OC)NC(=O)c2cc(OC)c(OC)cc2N1,-16.5% (inactive)
6,CC1=Nc2ccccc2S/C1=C(/C)NN,15.6% (inactive)
7,O=C(O)/C=C\C(=O)Nc1ccc(S(=O)(=O)Nc2nccs2)cc1,2.6% (inactive)
8,COC(=O)c1ccc(C(=O)c2ccccc2)cc1,5.55% (inactive)
9,CS(=O)(=O)Nc1cccc(C(=O)NN)c1,-11.3% (inactive)
10,CCOP(=O)(OCC)C(C)(CC)NC1=NC(C(F)(F)F)(C(F)(F)F)NC(=O)N1 (stereo not given),1% (inactive)
11,NC1=NN(c2c(Cl)cc(Cl)cc2Cl)C(=O)C1,33.3% (inactive)
12,CCCCNC(=S)N(CCCC)CCCC,-16.2% (inactive)
13,COc1ccc(CCCN2c3ccccc3Sc3ccccc32)cc1,-23.9% (inactive)
14,C=CC(C)(C)C1=CC(=O)C(OC)=CC1=O,-54.9% (inactive)
15,O=c1[nH]nc(-c2ccccc2)c2c1[nH]c1ccccc12,-33.9% (inactive)
16,CC1=CNNc2ccccc21,8% (inactive)
17,S=C1Cc2c(-c3ccc(Br)cc3)cc(-c3ccccc3)nc2-c2ccccc2N1,20.6% (inactive)
18,O=c1[nH]c(=O)c2nccnc2[nH]1,0.75% (inactive)
19,CC1CN(C(=O)OCC23COC4(C)CCC(C)(OC2)N34)CC(C)O1 (stereo not given),13.4% (inactive)
20,O=C(Nc1nncs1)c1ccncc1,7.1% (inactive)
